A selection: hits, their analogues and other compounds. The true share with any hit is near 2.2%.
TRAIL sens C8: caspase-8 TRAIL sensitization. 360,000 tested, 1% active. inhibition (viability loss, TRAIL sensitization), % at 10 µM. AID 624354. NB7+C8 cells + TRAIL, ATPlite viability luminescence;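 active = compounds causing at least 50% loss of cell viability in the single-dose screen, relative to plate controls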
CF NFkB inh: cystic fibrosis NF-kB activation inhibition; KKLEB NF-kB-GFP reporter, PAF-induced, GFP fluorescence overnight; 360,000 tested, 0.86% active; inhibition, % at 5 µM; AID 588850;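 active = at least 50% inhibition at 5 µM, scaled per plate between neutral and stimulator controls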;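 also: PAF is a Pseudomonas aeruginosa culture filtrate used as stimulus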
iPSC survival up: increases survival of single human iPS cells | hiPSC single-cell survival, ATPlite luminescence; 100% = ROCK inhibitor wells, 0% = DMSO | 360,000 tested, 0.044% active | survival enhancement, % at 20 µM; in the data active = survival enhancement above about 18%;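 also: cells exposed to compounds for 16 hours before the ATP read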
PPC-1+TRAIL kill: PPC-1 cancer cell killing with TRAIL present; PPC-1 cells + TRAIL, ATPLite viability luminescence; 220,000 tested, 0.41% active; AID 1443; cell killing (% activity), % at 4 µM or 5 µM;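 active = cell killing above 50% in the first pass at 4 µM, then a duplicate retest at 5 µM averaging 50% or more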
KKLEB cytotox: CF airway cell cytotoxicity counter-screen. KKLEB CF airway cells viability, ATPlite luminescence, overnight; stronger effect = lower value; cells stimulated with P. aeruginosa culture filtrate. activity change (cytotoxicity), % at 5 µM. 360,000 tested, 0.36% active;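 active = corrected activity change at or below -50% at 5 µM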
HIF-2a block: blocks HIF-2a reporter activity. 786-0 RCC cells HIF-2a reporter, luciferase luminescence, overnight. inhibition, % at 18.8 µM. 360,000 tested, 0.72% active;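 active = inhibition of the luminescence signal of 40% or more relative to plate controls, in a single-dose primary screen at 18.75 µM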
Of the large screens only hits and unclear results are named; the others gave an inactive call.

COc1ccc(C(=O)Nc2nc3ccccc3[nH]2)cc1OC	none
CCOC(=O)CNC(=O)CSc1nnc(NC(=O)c2ccc3c(c2)OCO3)s1	TRAIL sens C8 83.1 (no result: PPC-1+TRAIL kill)
CC(C)c1ccc(S(=O)(=O)/N=C2/C=C(Sc3ncn[nH]3)C(=O)c3ccccc32)cc1	CF NFkB inh 83.7, HIF-2a block 49.1
COc1ccc(-n2sc3c(c2=S)-c2cc(OC)ccc2NC3(C)C)cc1	HIF-2a block 41
O=c1[nH]c(/C(=N\O)c2ccccc2)no1	TRAIL sens C8 73
CC[n+]1ccc(/C=C2\Sc3ccccc3N2CCCS(=O)(=O)[O-])c2ccccc21	none
CCSc1ncc(Cl)c(C(=O)Nc2sc3c(c2C(=O)NCc2cccnc2)CCCC3)n1	KKLEB cytotox -54
Cc1[nH]cnc1C(=O)N/N=C/c1c(Cl)cccc1Cl	TRAIL sens C8 59.2 (no result: PPC-1+TRAIL kill)
COc1cc(CCc2ccccc2)c(C(=O)O)c(O)c1CC=C(C)C	none (no result: PPC-1+TRAIL kill)
COc1cc(N(C)C)ccc1C=c1c2ccccc2n2c1cc(-c1ccccc1)[n+]2C	TRAIL sens C8 54, HIF-2a block 90 (no result: PPC-1+TRAIL kill)
COc1ccc(CNC(=O)Cc2ccc(NC(=O)C3=C(C)OCCS3)cc2)cc1	TRAIL sens C8 71 (no result: PPC-1+TRAIL kill)
CCN(C(=O)c1ccc(S(=O)(=O)N2CCOCC2)cc1)C1CCS(=O)(=O)C1 (centres undefined)	none (no result: PPC-1+TRAIL kill)
Cc1ccc(/C=C2\SC(=S)N(CCCC(=O)Nc3cc(C)on3)C2=O)cc1	HIF-2a block 68.9 (no result: PPC-1+TRAIL kill)
O=C(/C=C/c1ccco1)NC(=S)Nc1nc(-c2ccc3ccccc3c2)cs1	KKLEB cytotox -63.6
CCCSc1ccc2nc(-c3ccccc3)cn2c1	TRAIL sens C8 92.0, PPC-1+TRAIL kill 84.6, KKLEB cytotox -69.8, HIF-2a block 68.5
CCc1nc2ccc(C(=O)N(C)Cc3ccco3)cn2c1N(C)Cc1ccc(OC)cc1	none (no result: PPC-1+TRAIL kill)
CCN(CC(=O)Nc1c(F)cccc1F)C(=O)CCN1C(=O)C2CC=CCC2C1=O (centres undefined)	none (no result: PPC-1+TRAIL kill)
CCCNC(=O)C1(C)CCCN(C(=O)c2cc(C)n(C(C)(C)C)n2)C1 (centres undefined)	none (no result: PPC-1+TRAIL kill)
Cn1c(=N)n(CC(=O)c2ccc(Br)s2)c2ccccc21	none
O=C1c2ccccc2NC(c2ccccc2)N1/N=C/c1ccccc1 (centres undefined)	TRAIL sens C8 55
CCCNC(=O)COc1ccc(-c2nn(C)c(=O)c3ccccc23)cc1	none (no result: PPC-1+TRAIL kill)
C=CCN1C(=O)C(C)(C)N(C(=O)c2cccc([N+](=O)[O-])c2)c2ccccc21	none (no result: PPC-1+TRAIL kill)
CCc1c(C(=O)Nc2ccc(OC)cc2)[nH]c(C)c1C(C)=O	iPSC survival up 21.7
CC1CCCC=CC2CC(OC(=O)CN(C)C)CC2C(O)C=CC(=O)O1 (centres undefined)	CF NFkB inh 71 (no result: PPC-1+TRAIL kill)
O=[N+]([O-])c1cccc(C=NNc2ccc3ccccc3n2)c1O	TRAIL sens C8 57 (no result: PPC-1+TRAIL kill)
CCC[C@@H](CN[C@@H](CNC)C(C)C)NCCCCc1ccccc1	none (no result: PPC-1+TRAIL kill)
O=C1c2ccccc2NC(c2ccc(O)cc2)N1/N=C/c1ccc(O)cc1 (centres undefined)	none
CCCCCCCCNCCS(=O)(=O)NCc1ccc(OC)cc1	none (no result: PPC-1+TRAIL kill)
CCOc1ccc(-c2cc(CCCC(=O)NCCCOC)no2)cc1	none
Cc1c(C(=O)NCCN2CCCC(O)C2)oc2c(F)cccc12 (centres undefined)	none (no result: PPC-1+TRAIL kill)
CCCC(=Nc1ccccc1OC)C1=C(O)CC(c2ccccc2)CC1=O (centres undefined)	none
CCOC(=O)N1CCC2(CC1)NCCc1c2[nH]c2ccccc12	none
Cc1cccc(N(C(=O)C(F)(F)F)C(C(=O)NC2CCCCC2)c2cccs2)c1 (centres undefined)	none
Cc1cccc(OCc2nnc(SC(C)C(=O)O)n2-c2ccccc2)c1 (centres undefined)	none (no result: PPC-1+TRAIL kill)
COC(=O)C1=C(C(=O)OC)[C@@H]2N(Cc3ccccc3)c3ccccc3[C@@]23C[C@@H](C(=O)OC)N(C(=O)c2cccs2)C3=N1	TRAIL sens C8 54
COc1ccc(N2C[C@H](C)[C@@H](CC(=O)Nc3ccc(Br)cc3)C2=O)cc1	none (no result: PPC-1+TRAIL kill)
Cc1cc(C(=O)COC(=O)c2n[nH]c3ccccc23)c(C)n1CC1CCCO1 (centres undefined)	TRAIL sens C8 71.8
Cc1oc(S(=O)(=O)N2CCOCC2)cc1C(=O)Nc1ccc(Cl)cc1	none
CCN(CC(=O)Nc1ccc(OC)cc1)C(=O)Cc1ccc(OC)c(S(=O)(=O)N2CCOCC2)c1	none (no result: PPC-1+TRAIL kill)
COc1ccc(-c2nc(SCC(=O)Nc3cccc(S(N)(=O)=O)c3)n[nH]2)cc1	TRAIL sens C8 61.6 (no result: PPC-1+TRAIL kill)
Cc1ccc(C)c(S(=O)(=O)N2CCCCC2CCNC(=O)C(=O)NCc2ccccc2)c1 (centres undefined)	none (no result: PPC-1+TRAIL kill)
c1ccc(-c2nnc(-c3ccncc3)nc2-c2ccccc2)cc1	none
CCC1CCc2c(sc(NC(=O)c3ccco3)c2C(N)=O)C1 (centres undefined)	none
COc1cccc2c1C(=O)c1c(O)c3c(c(O)c1C2=O)CC(O)(C(C)=O)CC3OC1CC(N(C)C)C(O)C(C)O1 (centres undefined)	CF NFkB inh 77.3 (no result: PPC-1+TRAIL kill)
Cn1ccnc1C1CCCCN1Cc1nc(-c2ccc(Cl)cc2)no1 (centres undefined)	none (no result: PPC-1+TRAIL kill)
O=C(Nc1ccc2nc3ccccc3nc2c1)c1ccccc1	TRAIL sens C8 56.6
CC(C)Oc1ccc(C(=O)Nc2nnc(SCC(=O)N3CCOCC3)s2)cc1	TRAIL sens C8 98.0, PPC-1+TRAIL kill 93.6, KKLEB cytotox -73.6, HIF-2a block 47.9
Oc1ccc(C[C@H]2CNC(=S)N2C[C@H]2CCCN2C[C@H](Cc2ccccc2)N2C[C@H](Cc3ccc(O)cc3)N(CC3CCCCCC3)C2=S)cc1	none (no result: PPC-1+TRAIL kill)
COc1ccc(C(=O)Nc2ccc3ncccc3c2)cc1	TRAIL sens C8 82.5 (no result: PPC-1+TRAIL kill)
CCOC(=O)[C@H]1[C@H]2COc3ccc(OC)cc3[C@@H]2N2C(=O)c3ccccc3NC(=O)[C@@]12C	none (no result: PPC-1+TRAIL kill)
Cc1cc2c([nH]c3ccccc32)c(C)n1	none (no result: PPC-1+TRAIL kill)
CCN(c1ccc(NC(=O)c2ccc(N3CCCC3=O)cc2)cc1)C(C)C	none (no result: PPC-1+TRAIL kill)
CN(C)c1ccc(C=c2c3ccccc3n3c2cc(-c2ccc(Cl)cc2)[n+]3C)cc1	none (no result: PPC-1+TRAIL kill)
Nc1nc(Nc2ccccc2)nc2ccccc12	TRAIL sens C8 60
Cc1ccc(S(=O)(=O)N2C[C@H]3[C@H]4C(=O)N(C5CCCCC5)C(=O)[C@H]4CC(=O)[C@H]3[C@@H]2c2cccc3ccccc23)cc1	TRAIL sens C8 60 (no result: PPC-1+TRAIL kill)
CN(C(=O)c1cccc(NC(=O)Cc2ccc([N+](=O)[O-])cc2)c1)C1CC1	none (no result: PPC-1+TRAIL kill)
CCOC(=O)Cc1ccc(NCc2ccc(Cl)cc2)cc1	none
Cc1nnsc1C(=O)N/N=C/c1c(F)cccc1Cl	none
Cc1ccc(C(=O)Nc2nnc(SCC(=O)N3CCCc4ccccc43)s2)cc1	TRAIL sens C8 97.3, PPC-1+TRAIL kill 95.1, KKLEB cytotox -97.4
Cn1c(=O)c2cc(S(=O)(=O)Nc3cc(C(=O)O)cc(C(=O)O)c3)ccc2n(C)c1=O	none
CCOC(=O)c1c(C)nn(-c2ccc(NC(=O)c3cccs3)cc2)c1C	none (no result: PPC-1+TRAIL kill)
COc1cc2c(cc1NC(=O)Cc1ccc(C)cc1)oc1ccccc12	none
CCOC(=O)c1c(C)nc2sc3c(c2c1-c1ccc(OC)cc1)NC(c1ccccc1)NC3=O (centres undefined)	iPSC survival up 25.8

Assay outcomes: PubChem, Sanford-Burnham Center for Chemical Genomics
